Inconclusive results are not listed. Where a call stands in place of a potency, no number is given. Calls of active or inactive are those of the source. Calls come from the whole dose curve; tested in HEK293 reporter line.

The nature of one test: qHTS for Inhibitors of the Functional Ribonucleoprotein Complex (vRNP) of Lassa (LASV) Arenavirus: LASV Primary Screen - GLuc reporter signal (AID 1347082). Note: nearly all actives have a fitted effect of over 60% in size. As to conditions: LASV minigenome vRNP, Gaussia luciferase reporter; series mostly up to 57.5 µM. In general terms: qHTS replaces the single test concentration by a dilution series.
For the compound `CC(C)CC[C@@H](O)[C@](C)(O)C1CC[C@@]2(O)C3=CC(=O)[C@@H]4C[C@@H](O)[C@@H](O)C[C@]4(C)C3CC[C@]12C` (stereo not given in full), the Potency entry was “inactive”.

On to `CCCCCCOC(=O)CCCCC`, for which the Potency entry was “inactive”.

On to `C=C(C)C1Cc2cc3ccc(=O)oc3cc2O1` (stereo not given), for which the Potency result was “inactive”.

As to `O=C1O[C@@H](c2ccc(O)cc2)Cc2cccc(O)c21`, the Potency entry is “inactive”.

As for `O=C1C=C(O)c2cccc(O)c2C1=O`, the Potency result was “inactive”.

Take `CC(=O)c1c(O)cc(O)cc1O`: the Potency entry is “inactive”.

As to `N[C@H](C(=O)O)[C@H]1C[C@@H]1C(=O)O`, the Potency entry is “inactive”.

Consider `COc1c2c(c(CCC(=O)O)c3c1C=CC(C)(C)O3)OC(C)(C)C=C2`, for which the Potency result is “inactive”.

In the case of `C/C(=N/N=C(\C)c1ccccc1O)c1ccccc1O`, the Potency result is “inactive”.

Consider `O=C1c2c(O)cc(O)cc2O[C@H](c2ccc(O)c(O)c2)[C@@H]1O`, for which the Potency result is “inactive”.

With `COc1c2n(C)ccc3c-2n(c(=O)c1=O)c1ccccc31`, the Potency result was “inactive”.

On to `O=c1[nH]c(=O)c2ncn(C3OC(CO)C(O)C3O)c2[nH]1` (stereo not given), for which the Potency result is “inactive”.

For `COc1c(O)c(O)c2oc(-c3ccccc3)cc(=O)c2c1OC`, the Potency result is “inactive”.

For the compound `CC1=CC2OC3CC4OC(=O)C=CC=CC(C(C)O)OCC(O)C5(C)OC5C(=O)OCC2(CC1O)C4(C)C31CO1` (stereo not given), the Potency entry is “inactive”.

With `Cc1c(O)c2c(c(C(=O)/C=C/c3ccccc3)c1O)OC(C)(C)C=C2`, the Potency entry is “inactive”.

As to `CN1C2CCC1CC(OC(=O)c1cccc(O)c1)C2` (stereo not given), the Potency result is “inactive”.

Regarding `CC1(C)Oc2ccc3ccc(=O)oc3c2C[C@H]1O[C@@H]1O[C@H](CO)[C@@H](O)[C@H](O)[C@H]1O`, the Potency entry is “inactive”.

As to `c1cnc2c(-c3nccc4c3[nH]c3ccccc34)cccc2c1`, the Potency entry is “inactive”.

As to `C=C1CC23C[C@H]4[C@@H]5[C@@]6(C)C[C@H](OC(=O)c7ccccc7)[C@@H](OC(C)=O)[C@]57[C@@H]2[C@@H](OC(C)=O)[C@H]1[C@@H](O)[C@H]3[C@H]7N4C6`, the Potency entry is “inactive”.

Take `COc1ccc(C(=O)OC2CC3CCC(C2)[N+]3(C)[O-])cc1OC` (stereo not given): the Potency result is “inactive”.

Consider `CCCCCCCCC(=O)OCC`, for which the Potency result was “inactive”.

Consider `C=C(C)C1CCC(C)(O)CC1` (stereo not given), for which the Potency result was “inactive”.

In the case of `COC(=O)C1C2CC3c4[nH]c5cc(OC)ccc5c4CCN3CC2CC(OC(=O)c2cc(OC)c(OC)c(OC)c2)C1OC` (stereo not given), the Potency result was “inactive”.

Turning to `C#C[C@]1(O)CC[C@@H]2[C@@H]3CCC4=CC(=O)CC[C@@H]4[C@H]3CC[C@@]21CC`, the Potency entry is “inactive”.

`C=C[C@]1(C)C=C2C(=O)C[C@H]3C(C)(C)CCC[C@]3(C(=O)O)[C@@]2(O)CC1`: the Potency entry is “inactive”.

Consider `CC1C(=O)OC2CCN3CC=C(COC(=O)C(C)(O)C1(C)O)C23` (stereo not given), for which the Potency entry was “inactive”.

Regarding `CCCCCCCCC1OC1CCCCCCCC(=O)O` (stereo not given), the Potency result is “inactive”.

For `NC(=O)Nc1ccc(Cl)c(Cl)c1`, the Potency result is “inactive”.

On to `OCCNC1CCCc2c1[nH]c1ccc(-c3ccccc3)cc21` (stereo not given), for which the Potency entry was “inactive”.

As for `C=C1C(=O)O[C@H]2C[C@]3(C)C([C@@H](OC(=O)/C(C)=C/C)[C@H]12)[C@](C)(O)CC[C@H]3O` (stereo not given in full), the Potency entry was “inactive”.

Turning to `COc1cc(/C=C/c2ccccc2)cc(OC)c1`, the Potency entry is “inactive”.

For the compound `CC(=O)c1ccc(C)cc1`, the Potency result is “inactive”.

With `CC1=CCCC(C)(C)C12CCC(C)O2` (stereo not given), the Potency entry was “inactive”.

`N#CC(c1ccc(O)cc1)N1CCCCC1` (stereo not given): the Potency result was “inactive”.

Turning to `COc1cc(O)c2c(=O)c3c(O)ccc(O)c3oc2c1`, the Potency result was “inactive”.

For the compound `CC(=O)[C@@]1(O)CCC2C3CC[C@H]4C[C@@H](O)CC[C@]4(C)C3CC[C@@]21C` (stereo not given in full), the Potency result is “inactive”.

Take `COc1cc(C(=O)O)cc(OC)c1OC`: the Potency entry was “inactive”.

With `CC(C)(O)CC[C@@H](O)[C@](C)(O)C1CC[C@@]2(O)C3=CC(=O)[C@]4(O)C[C@@H](O)[C@@H](O)C[C@]4(C)C3CC[C@]12C` (stereo not given in full), the Potency entry was “inactive”.

For `C[C@H]1C[C@@H]2[C@@H]([C@@H](O)C[C@@]3(C)[C@H]2CC[C@]3(O)C(=O)CO)[C@@]2(C)C=CC(=O)C=C12`, the Potency entry was “inactive”.

Regarding `C[C@](Cc1ccc(O)c(O)c1)(NN)C(=O)O`, the Potency result was “inactive”.

The nature of a further test: qHTS for Inhibitors of the Functional Ribonucleoprotein Complex (vRNP) of Lassa (LASV) Arenavirus: Viability assay - alamar blue signal for LASV Primary Screen (AID 1347083). Note: nearly all actives have a fitted effect of over 80% in size. As to conditions: cell viability, alamar blue fluorescence (LASV minigenome counter-screen); series mostly up to 57.5 µM.
Turning to `CC(C)CC[C@@H](O)[C@](C)(O)C1CC[C@@]2(O)C3=CC(=O)[C@@H]4C[C@@H](O)[C@@H](O)C[C@]4(C)C3CC[C@]12C` (stereo not given in full), the Potency result is “inactive”.

Take `CCCCCCOC(=O)CCCCC`: the Potency result is “inactive”.

As to `C=C(C)C1Cc2cc3ccc(=O)oc3cc2O1` (stereo not given), the Potency entry is “inactive”.

As for `O=C1O[C@@H](c2ccc(O)cc2)Cc2cccc(O)c21`, the Potency result was “inactive”.

As to `O=C1C=C(O)c2cccc(O)c2C1=O`, the Potency result is “inactive”.

On to `CC(=O)c1c(O)cc(O)cc1O`, for which the Potency entry is “inactive”.

Consider `N[C@H](C(=O)O)[C@H]1C[C@@H]1C(=O)O`, for which the Potency result was “inactive”.

With `COc1c2c(c(CCC(=O)O)c3c1C=CC(C)(C)O3)OC(C)(C)C=C2`, the Potency result was “inactive”.

For `C/C(=N/N=C(\C)c1ccccc1O)c1ccccc1O`, the Potency result was “inactive”.

For `O=C1c2c(O)cc(O)cc2O[C@H](c2ccc(O)c(O)c2)[C@@H]1O`, the Potency entry was “inactive”.

Turning to `COc1c2n(C)ccc3c-2n(c(=O)c1=O)c1ccccc31`, the Potency result was “inactive”.

With `O=c1[nH]c(=O)c2ncn(C3OC(CO)C(O)C3O)c2[nH]1` (stereo not given), the Potency result is “inactive”.

As for `COc1c(O)c(O)c2oc(-c3ccccc3)cc(=O)c2c1OC`, the Potency result is “inactive”.

With `CC1=CC2OC3CC4OC(=O)C=CC=CC(C(C)O)OCC(O)C5(C)OC5C(=O)OCC2(CC1O)C4(C)C31CO1` (stereo not given), the Potency result was “inactive”.

As for `Cc1c(O)c2c(c(C(=O)/C=C/c3ccccc3)c1O)OC(C)(C)C=C2`, the Potency entry is “inactive”.

Consider `CN1C2CCC1CC(OC(=O)c1cccc(O)c1)C2` (stereo not given), for which the Potency entry is “inactive”.

Consider `CC1(C)Oc2ccc3ccc(=O)oc3c2C[C@H]1O[C@@H]1O[C@H](CO)[C@@H](O)[C@H](O)[C@H]1O`, for which the Potency result is “inactive”.

As to `c1cnc2c(-c3nccc4c3[nH]c3ccccc34)cccc2c1`, the Potency result is “inactive”.

Turning to `C=C1CC23C[C@H]4[C@@H]5[C@@]6(C)C[C@H](OC(=O)c7ccccc7)[C@@H](OC(C)=O)[C@]57[C@@H]2[C@@H](OC(C)=O)[C@H]1[C@@H](O)[C@H]3[C@H]7N4C6`, the Potency result was “inactive”.

As to `COc1ccc(C(=O)OC2CC3CCC(C2)[N+]3(C)[O-])cc1OC` (stereo not given), the Potency entry was “inactive”.

`CCCCCCCCC(=O)OCC`: the Potency entry is “inactive”.

On to `C=C(C)C1CCC(C)(O)CC1` (stereo not given), for which the Potency result was “inactive”.

Regarding `COC(=O)C1C2CC3c4[nH]c5cc(OC)ccc5c4CCN3CC2CC(OC(=O)c2cc(OC)c(OC)c(OC)c2)C1OC` (stereo not given), the Potency entry is “inactive”.

Regarding `C#C[C@]1(O)CC[C@@H]2[C@@H]3CCC4=CC(=O)CC[C@@H]4[C@H]3CC[C@@]21CC`, the Potency entry was “inactive”.

For the compound `C=C[C@]1(C)C=C2C(=O)C[C@H]3C(C)(C)CCC[C@]3(C(=O)O)[C@@]2(O)CC1`, the Potency entry is “inactive”.

As for `CC1C(=O)OC2CCN3CC=C(COC(=O)C(C)(O)C1(C)O)C23` (stereo not given), the Potency entry was “inactive”.

Take `CCCCCCCCC1OC1CCCCCCCC(=O)O` (stereo not given): the Potency result is “inactive”.

On to `NC(=O)Nc1ccc(Cl)c(Cl)c1`, for which the Potency result is “inactive”.

For the compound `OCCNC1CCCc2c1[nH]c1ccc(-c3ccccc3)cc21` (stereo not given), the Potency result is “inactive”.

As to `C=C1C(=O)O[C@H]2C[C@]3(C)C([C@@H](OC(=O)/C(C)=C/C)[C@H]12)[C@](C)(O)CC[C@H]3O` (stereo not given in full), the Potency entry was “inactive”.

Regarding `COc1cc(/C=C/c2ccccc2)cc(OC)c1`, the Potency result was “inactive”.

For the compound `CC(=O)c1ccc(C)cc1`, the Potency result is “inactive”.

On to `CC1=CCCC(C)(C)C12CCC(C)O2` (stereo not given), for which the Potency result was “inactive”.

Consider `N#CC(c1ccc(O)cc1)N1CCCCC1` (stereo not given), for which the Potency result is “inactive”.

In the case of `COc1cc(O)c2c(=O)c3c(O)ccc(O)c3oc2c1`, the Potency entry is “inactive”.

Turning to `CC(=O)[C@@]1(O)CCC2C3CC[C@H]4C[C@@H](O)CC[C@]4(C)C3CC[C@@]21C` (stereo not given in full), the Potency entry was “inactive”.

Turning to `COc1cc(C(=O)O)cc(OC)c1OC`, the Potency entry is “inactive”.

Regarding `CC(C)(O)CC[C@@H](O)[C@](C)(O)C1CC[C@@]2(O)C3=CC(=O)[C@]4(O)C[C@@H](O)[C@@H](O)C[C@]4(C)C3CC[C@]12C` (stereo not given in full), the Potency entry was “inactive”.

For `C[C@H]1C[C@@H]2[C@@H]([C@@H](O)C[C@@]3(C)[C@H]2CC[C@]3(O)C(=O)CO)[C@@]2(C)C=CC(=O)C=C12`, the Potency result was “inactive”.

Take `C[C@](Cc1ccc(O)c(O)c1)(NN)C(=O)O`: the Potency result is “inactive”.

The record behind these values is PubChem BioAssay (NCATS).
